This passage reports outcome and Potency results from PubChem BioAssay (NCATS).

The test system of assay [1] is Nanoluciferase (engineered Oplophorus gracilirostris luciferase). The assay is described as follows: Primary Nanoluciferase (NLuc) qHTS assay for identification of artifact compounds. (AID 1845222).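 Also: NLuc secreted into diluted conditioned medium of S16 cells.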 The essentials: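 NLuc from S16 cell medium (1:55) plus test compounds, 15 min, room temperature. Luminescence after Nano-Glo (1:100) addition, 5 min.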
The nature of assay [2]: Primary redox qHTS assay for identification of artifact compounds. (AID 1845223). In a few lines:
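Amplex Red (25 uM) and HRP (250 mU/mL) in HBSS, with compounds for 15 min, then 250 uM DTT for 30 min, room temperature, dark. Fluorescence 525/598 nm read; normalized to DMSO and 10 uM DA3003; Hill fit.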
In general terms: In qHTS, concentration-response curves come from the screen itself.

Assay [3] in a line: Quantitative High-Throughput drug screen in 47 multiple myeloma cell lines against the NCATS MIPE library collection: FR4_PLB cell viability assay (AID 1918924; also: nearly all actives have a fitted effect of over 35% in size; also: potency is read from the fitted curve at half-maximal effect). The essentials:
(§1)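 Luminescent ATP measurement with CellTiter-Glo gives viability, scaled between DMSO-only wells (100%) and media-only wells (0%). Cells, 500 per well, faced library compounds for 48 hours at 37C.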

Assay [4] is described as follows: Quantitative High-Throughput drug screen in 47 multiple myeloma cell lines against the NCATS MIPE library collection: ARD_JJKsccE7 cell viability assay (AID 1918929; also: potency is read from the fitted curve at half-maximal effect). The essentials:
(§2)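 Myeloma cell lines, 500 cells per well, exposed to MIPE 4.0 library compounds for 48 h at 37C, 5% CO2. Viability from ATP by CellTiter-Glo luminescence; normalised to DMSO (100%) and media-only (0%) wells.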

The nature of assay [5]: Quantitative High-Throughput drug screen in 47 multiple myeloma cell lines against the NCATS MIPE library collection: Karpas620_DSMZ cell viability assay (AID 1918959). Also: nearly all actives have a fitted effect of over 30% in size. Also: potency is read from the fitted curve at half-maximal effect. In a few lines:
as §1

Assay [6] is described as follows: Quantitative High-Throughput drug screen in 47 multiple myeloma cell lines against the NCATS MIPE library collection: KHM11_PLB cell viability assay (AID 1918962). Also: nearly all actives have a fitted effect of over 35% in size. Also: potency is read from the fitted curve at half-maximal effect. In a few lines:
as §1

A short description of assay [7]: Quantitative High-Throughput drug screen in 47 multiple myeloma cell lines against the NCATS MIPE library collection: JIM3_ECACC cell viability assay (AID 1918963; also: nearly all actives have a fitted effect of over 35% in size; also: potency is read from the fitted curve at half-maximal effect). The essentials:
as §1

Assay [8] can be described thus: Quantitative High-Throughput drug screen in 47 multiple myeloma cell lines against the NCATS MIPE library collection: H1112_PLB cell viability assay (AID 1918967; also: nearly all actives have a fitted effect of over 30% in size; also: potency is read from the fitted curve at half-maximal effect). The essentials:
as §2

Assay [9] is described as follows: Quantitative High-Throughput drug screen in 47 multiple myeloma cell lines against the NCATS MIPE library collection: EJM_DSMZ cell viability assay (AID 1918926; also: nearly all actives have a fitted effect of over 30% in size; also: potency is read from the fitted curve at half-maximal effect). The essentials: as §2
The nature of assay [10]: Quantitative High-Throughput drug screen in 47 multiple myeloma cell lines against the NCATS MIPE library collection: ARP1_JJKsccF8 cell viability assay (AID 1918928; also: nearly all actives have a fitted effect of over 40% in size; also: potency is read from the fitted curve at half-maximal effect). In a few lines:
(§3)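 Luminescence from CellTiter-Glo, taken after 5 min at room temperature, reports cellular ATP as viability. Cells (500 per well) had been treated 48 h at 37 °C with MIPE 4.0 compounds, scaled between DMSO and medium-only controls.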

Assay [11] is described as follows: Quantitative High-Throughput drug screen in 47 multiple myeloma cell lines against the NCATS MIPE library collection: INA6_PLB cell viability assay (AID 1918965; also: nearly all actives have a fitted effect of over 55% in size; also: potency is read from the fitted curve at half-maximal effect). In a few lines: (§4)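 Steps: seed 500 cells per well; pin-transfer MIPE 4.0 library; incubate 48 h at 37C, 5% CO2, humidified; add CellTiter-Glo, 5 min room temperature; read luminescence.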
A short description of assay [12]: Quantitative High-Throughput drug screen in 47 multiple myeloma cell lines against the NCATS MIPE library collection: KMS27_JCRB cell viability assay (AID 1918970). Also: nearly all actives have a fitted effect of over 30% in size. Also: potency is read from the fitted curve at half-maximal effect. The essentials: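 Each line is seeded at 500 cells per well and treated with library compounds for 48 hours under 37 °C, 5% CO2. CellTiter-Glo is then added for 5 min at room temperature before median relative luminescence is recorded.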

Assay [13] is described as follows: Quantitative High-Throughput drug screen in 47 multiple myeloma cell lines against the NCATS MIPE library collection: Delta47_JCRB cell viability assay (AID 1918925; also: nearly all actives have a fitted effect of over 45% in size; also: potency is read from the fitted curve at half-maximal effect). The essentials: as §2
Assay [14] is described as follows: Quantitative High-Throughput drug screen in 47 multiple myeloma cell lines against the NCATS MIPE library collection: AMO1_DSMZ cell viability assay (AID 1918927; also: nearly all actives have a fitted effect of over 30% in size; also: potency is read from the fitted curve at half-maximal effect). The essentials: as §2
Assay [15] is described as follows: Quantitative High-Throughput drug screen in 47 multiple myeloma cell lines against the NCATS MIPE library collection: KMM1_JCRB cell viability assay (AID 1918960). Also: nearly all actives have a fitted effect of over 30% in size. Also: potency is read from the fitted curve at half-maximal effect. In a few lines: as §3
Assay [16] in a line: Quantitative High-Throughput drug screen in 47 multiple myeloma cell lines against the NCATS MIPE library collection: Karpas417_ECACC cell viability assay (AID 1918961). Also: potency is read from the fitted curve at half-maximal effect. The conditions noted are these: Karpas417 myeloma viability, CellTiter-Glo ATP luminescence, 48 h; viability (% of DMSO): at 45.8 µM (top of the series). The essentials:
as §4

Assay [17] can be described thus: Quantitative High-Throughput drug screen in 47 multiple myeloma cell lines against the NCATS MIPE library collection: Karpas25_ECACC cell viability assay (AID 1918968; also: nearly all actives have a fitted effect of over 35% in size; also: potency is read from the fitted curve at half-maximal effect). In a few lines:
as §2

Assay [18] is described as follows: Quantitative High-Throughput drug screen in 47 multiple myeloma cell lines against the NCATS MIPE library collection: JJN3_DSMZ cell viability assay (AID 1918966; also: nearly all actives have a fitted effect of over 50% in size; also: potency is read from the fitted curve at half-maximal effect). In a few lines: as §2
Assay [19] is described as follows: Quantitative High-Throughput drug screen in 47 multiple myeloma cell lines against the NCATS MIPE library collection: JIM1_ECACC cell viability assay (AID 1918964; also: potency is read from the fitted curve at half-maximal effect). The essentials: as §2
Assay [20] can be described thus: Quantitative High-Throughput drug screen in 47 multiple myeloma cell lines against the NCATS MIPE library collection: KMS12BM_JCRB cell viability assay (AID 1918971). Also: nearly all actives have a fitted effect of over 35% in size. Also: potency is read from the fitted curve at half-maximal effect. The essentials:
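CellTiter-Glo luminescence (ATP) after 48 h compound exposure, 37C/5% CO2; 500 cells/well; MIPE 4.0 approved/investigational drugs pinned in; DMSO = 100%, media only = 0% viability.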

Results filed as inconclusive are left out. Activity calls are given as the source filed them. Calls follow the shape of the dose curve; as a rule, active = well fitted curve in the direction sought with a large enough effect; inconclusive = small, poorly fitted or top-dose-only effect, or another doubt; inactive = no such curve, though single readings can be large; an effect the other way counts as inactive or inconclusive.

For the compound `CC(=O)Nc1ccc(OC[C@](C)(O)C(=O)Nc2ccc([N+](=O)[O-])c(C(F)(F)F)c2)cc1`, the outcome in assay [1] and in assay [2] was inactive. For the same compound, the Potency entry in assay [3], in [4], in assay [5], in assay [6], in assay [7] and in assay [8] was “inactive” throughout.

With `CC(C)[C@]12O[C@H]1[C@@H]1O[C@]13[C@]1(O[C@H]1C[C@H]1C4=C(CC[C@@]13C)C(=O)OC4)[C@@H]2O`, the outcome in assay [1] and in assay [2] was inactive.

`O=C(Oc1ccc([N+](=O)[O-])cc1)N1CCC(C(O)(c2ccc3c(c2)OCO3)c2ccc3c(c2)OCO3)CC1`: the result in [1] and in [2] was inactive. Moreover, the Potency entry in assay [3], in assay [9], in assay [10] and in assay [12] was “inactive” each time. Further, the Potency is 8.33 µM (active) in [7], 10.5 µM (active) in [11] and 10.5 µM (active) in assay [8].

Consider `S=C(NC1CCCCC1)N1CCC(c2cnc[nH]2)CC1`, for which the result in [1] and in assay [2] was inactive.

`CN1CCN(c2ccc([N+](=O)[O-])c3no[n+]([O-])c23)CC1`: the result in assay [2] was inactive. The Potency was 20.9 µM (active) in assay [3]; 8.33 µM (active) in assay [13]; 16.6 µM (active) in assay [14]; 9.35 µM (active) in [10]; 23.5 µM (active) in assay [4]; 20.9 µM (active) in [5]. Further, the Potency is 20.9 µM (active) in assay [15]; 5.26 µM (active) in assay [16]; 14.8 µM (active) in assay [6]; 23.5 µM (active) in assay [7]; 13.2 µM (active) in assay [11]; 23.5 µM (active) in assay [8]. The Potency was 18.7 µM (active) in [17] and 20.9 µM (active) in assay [12].

Regarding `CCOP(=O)(OCC)C(C)NC(=O)N(CCCl)N=O` (stereo not given), the Potency result in assay [3], in [13], in [9], in [14], in assay [10] and in assay [4] was “inactive” throughout. Further, the Potency entry in assay [5], in [15], in assay [16], in [6], in [7] and in [18] was “inactive” throughout. For the same compound, the Potency result in [8] and in assay [12] was “inactive” each time.

On to `CCc1c(C(=O)C(N)=O)c2c(OCC(=O)O)cccc2n1Cc1ccccc1`, for which the call in [1] and in [2] was inactive. The Potency entry in [3], in assay [13], in assay [9], in assay [14], in [4] and in assay [5] was “inactive” each time. Further, the Potency result in assay [15], in [16], in assay [7], in assay [19], in assay [11] and in assay [18] was “inactive” each time. The Potency entry in assay [8], in assay [12] and in [20] was “inactive” each time.

Consider `Cc1ccccc1-n1c(Cn2ncc3c(N)ncnc32)nc2cccc(C)c2c1=O`, for which the compound was called inactive in assay [1] and in [2]. The Potency in [3] is 4.69 µM (active); in assay [13], 0.209 µM (active); in assay [9], 16.6 µM (active); in assay [14], 0.148 µM (active); in [10], 4.69 µM (active); in assay [4] it was 0.118 µM (active). Besides, the Potency was 0.0372 µM (active) in assay [5]; 0.372 µM (active) in [15]; 0.332 µM (active) in assay [6]; 0.418 µM (active) in assay [7]; 0.0662 µM (active) in assay [19]; 0.235 µM (active) in assay [11]. Also, the values for the Potency in assay [17], in assay [12] and in assay [20] were 0.264 µM (active), 0.0235 µM (active) and 7.43 µM (active), respectively. In [18], the Potency entry was “inactive”.

Turning to `COC1=C[C@@H]2[C@@H]3Cc4ccc(OC)c(O)c4[C@]2(CCN3C)CC1=O`, the result in assay [1] and in [2] was inactive. Besides, the Potency in [13] was 3.32 µM (active); in assay [14], 3.32 µM (active); in assay [10] it was 26.4 µM (active); in assay [4], 6.62 µM (active); in assay [5], 20.9 µM (active); in [16], 10.5 µM (active). In addition, the values for the Potency in assay [6], in assay [7] and in assay [11] were 4.69 µM (active), 9.35 µM (active) and 8.33 µM (active), respectively.

With `Cc1ccccc1-n1c(Cn2cnc3c(N)ncnc32)nc2cccc(C)c2c1=O`, the result in assay [1] and in assay [2] was inactive. Also, the Potency was 6.62 µM (active) in assay [3]; 0.105 µM (active) in assay [13]; 4.18 µM (active) in assay [9]; 0.833 µM (active) in assay [14]; 0.132 µM (active) in assay [10]; 4.18 µM (active) in [5]. Further, the Potency in [15] was 0.372 µM (active); in assay [16], 0.132 µM (active); in assay [7] it was 1.05 µM (active); in assay [11], 0.935 µM (active); in [18], 0.833 µM (active); in assay [12] it was 0.296 µM (active). The Potency in assay [20] was 1.48 µM (active).

For `CC(=O)N(C)c1cccc(-c2ccnc3c(C(=O)c4cccs4)cnn23)c1`, the outcome in assay [1] and in assay [2] was inactive. In addition, the Potency result in assay [3], in assay [9], in assay [7], in assay [8], in assay [17] and in assay [20] was “inactive” in each case. The Potency in assay [4] is 20.9 µM (active); in assay [16] it was 23.5 µM (active); in assay [11], 14.8 µM (active); in [12] it was 20.9 µM (active).

For `CCN(CC)C(=O)c1ccc(C2=CC3(CCNCC3)Oc3cccc(O)c32)cc1`, the compound was classed as inactive in assay [1] and in assay [2]. Also, the Potency result in [13], in assay [9], in [14], in [4], in [5] and in assay [7] was “inactive” each time. Also, the Potency result in assay [11], in assay [8] and in [17] was “inactive” in each case.

Regarding `CCNC(=O)CC1N=C(c2ccc(Cl)cc2)c2cc(OC)ccc2-n2c(C)nnc21` (stereo not given), the outcome in assay [1] and in assay [2] was inactive. Also, the Potency in assay [13] was 6.62 µM (active); in [14] it was 10.5 µM (active); in [4] it was 13.2 µM (active); in [16] it was 4.18 µM (active); in [19], 16.6 µM (active); in assay [11] it was 6.62 µM (active). Besides, the Potency in [20] was 16.6 µM (active).

In the case of `C[C@@H]1CC[C@@]2(OC1)O[C@H]1C[C@H]3[C@@H]4CC=C5C[C@@H](O[C@@H]6O[C@H](CO)[C@@H](O[C@@H]7O[C@@H](C)[C@H](O)[C@@H](O)[C@@H]7O)[C@H](O)[C@@H]6O[C@@H]6O[C@@H](C)[C@H](O)[C@@H](O)[C@@H]6O)CC[C@]5(C)[C@@H]4CC[C@]3(C)[C@@H]1[C@H]2C`, the Potency in assay [3] was 2.35 µM (active); in [13], 5.9 µM (active); in assay [9], 2.64 µM (active); in [14], 2.64 µM (active); in assay [10], 3.32 µM (active); in assay [4], 2.35 µM (active). Moreover, the Potency in assay [5] is 2.96 µM (active); in [15], 2.64 µM (active); in assay [16], 1.05 µM (active); in [6], 2.96 µM (active); in [7], 3.72 µM (active); in assay [19] it was 2.35 µM (active). The Potency was 5.26 µM (active) in assay [11]; 2.35 µM (active) in [18]; 4.69 µM (active) in assay [8]; 0.935 µM (active) in assay [12]; 2.64 µM (active) in assay [20].
